According to the supplement of paper PMC9950053:
Where a name gives a salt, the structure may show the parent alone.

The compounds below were run on Danio rerio larvae (5 dpf) (assay: combined upward orientation toward moving lines (periods 7-14) minus DMSO control (percentage points); higher = more orientation with moving lines than DMSO larvae). Details: 10 µM; exposure time: 3 h pre-incubation + 3 h imaging.
Protocol: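 Wild-type 5 dpf zebrafish larvae (n=48 per drug, 96-well plates, 28.5 °C) were exposed to Tocris FDA-approved library compounds at 10 µM (0.1% DMSO) for 3 h before and 3 h during imaging. Images were taken every 6 s during visual (moving coloured lines) and acoustic stimuli, and larvae were tracked with the DeepLabCut-based Z-LaP Tracker. Each behavioural measure is the treated-group mean minus the DMSO vehicle control mean (n=844), in percentage points. This mapping covers compounds with 4-character plate codes.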

| SMILES | combined upward orientation toward moving lines |
| --- | --- |
| CC(=O)Oc1ccccc1C(=O)O [Aspirin] | -3.93 |
| CC(=O)O[C@H]1C(=O)[C@@]2(C)[C@H]([C@H](OC(=O)c3ccccc3)[C@]3(O)C[C@H](OC(=O)[C@H](O)[C@@H](NC(=O)c4ccccc4)c4ccccc4)C(C)=C1C3(C)C)[C@]1(OC(C)=O)CO[C@@H]1C[C@@H]2O [Taxol] | -6.91 |
| Nc1ncn([C@H]2C[C@H](O)[C@@H](CO)O2)c(=O)n1 [Decitabine] | -6.22 |
| CC1=Nc2ccc(Cl)cc2S(=O)(=O)N1 [Diazoxide] | -1.53 |
| CC#C[C@]1(O)CC[C@H]2[C@@H]3CCC4=CC(=O)CCC4=C3[C@@H](c3ccc(N(C)C)cc3)C[C@@]21C [Mifepristone] | 2.94 |
| COCCCOc1cc(C[C@@H](C[C@H](N)[C@@H](O)C[C@H](C(=O)NCC(C)(C)C(N)=O)C(C)C)C(C)C)ccc1OC [Aliskiren hemifumarate] | -2.45 |
| C[C@@H](O[C@H]1OCCN(Cc2n[nH]c(=O)[nH]2)[C@H]1c1ccc(F)cc1)c1cc(C(F)(F)F)cc(C(F)(F)F)c1 [Aprepitant] | 4.05 |
| C=C1[C@H](CO)[C@@H](O)C[C@@H]1n1cnc2c(=O)[nH]c(N)nc21 [Entecavir] | -3.62 |
| CCOc1nc2cccc(C(=O)O)c2n1Cc1ccc(-c2ccccc2-c2noc(=O)[nH]2)cc1 [Azilsartan] | 1.61 |
| CC(C)(C(=O)c1cccnc1)c1cccnc1 [Metyrapone] | -5.62 |
| C[C@H](Cc1cc2c(c(C(N)=O)c1)N(CCCO)CC2)NCCOc1ccccc1OCC(F)(F)F [Silodosin] | -4.66 |
| COc1cc2ncnc(Nc3ccc(F)c(Cl)c3)c2cc1OCCCN1CCOCC1 [Iressa] | -7.88 |
| CCCCC1=NC2(CCCC2)C(=O)N1Cc1ccc(-c2ccccc2-c2nnn[nH]2)cc1 [Irbesartan] | -8.87 |
| N#Cc1ccc(C(c2ccc(C#N)cc2)n2cncn2)cc1 [Letrozole] | -1.71 |
| NS(=O)(=O)c1cc(C(=O)O)c(NCc2ccco2)cc1Cl [Furosemide] | -2.41 |
| Cc1ccsc1C(=CCCN1CCC[C@@H](C(=O)O)C1)c1sccc1C [Tiagabine hydrochloride] | 13.4 |
| CC(C)Nc1cccnc1N1CCN(C(=O)c2cc3cc(NS(C)(=O)=O)ccc3[nH]2)CC1 [Delavirdine mesylate] | -7.64 |
| CCOC(=O)[C@H](CCc1ccccc1)N[C@H]1CCc2ccccc2N(CC(=O)O)C1=O [Benazepril hydrochloride] | -4.13 |
| Cc1ccc(O)c([C@H](CCN(C(C)C)C(C)C)c2ccccc2)c1 [Tolterodine L-tartrate] | 0.814 |
| CCc1c2c(nc3ccc(OC(=O)N4CCC(N5CCCCC5)CC4)cc13)-c1cc3c(c(=O)n1C2)COC(=O)[C@]3(O)CC | -3.82 |

| SMILES | combined upward orientation toward moving lines |
| --- | --- |
| C[C@H]1C[C@@H]2[C@H]([C@@H](O)C[C@@]3(C)[C@H]2CC[C@]3(O)C(=O)CO)[C@@]2(C)C=CC(=O)C=C12 [Methylprednisolone] | -7.43 |
| C/C(O)=C(\C#N)C(=O)Nc1ccc(C(F)(F)F)cc1 [Teriflunomide] | -3.07 |
| CCCN(CCC)S(=O)(=O)c1ccc(C(=O)O)cc1 [Probenecid] | -6.67 |
| Nc1cccc2c1CN(C1CCC(=O)NC1=O)C2=O (stereo not given) [Lenalidomide] | 2.56 |
| Cc1cc(C2CCCCC2)n(O)c(=O)c1 [Ciclopirox] | -27.9 |
| Cc1ccc(-c2cc(C(F)(F)F)nn2-c2ccc(S(N)(=O)=O)cc2)cc1 [Celecoxib] | -15.8 |
| Nc1ncn([C@@H]2O[C@H](CO)[C@@H](O)[C@H]2O)c(=O)n1 [5-Azacytidine] | 2.4 |
| CCOC(=O)c1ncn2c1CN(C)C(=O)c1cc(F)ccc1-2 [Flumazenil] | 2.99 |
| O=C(O)CCCc1ccccc1 [Sodium 4-Phenylbutyrate] | -3.45 |
| CN1CCN(CCCN2c3ccccc3Sc3ccc(Cl)cc32)CC1 [Prochlorperazine dimaleate] | 0.242 |
| Nc1nc(F)nc2c1ncn2[C@@H]1O[C@H](CO)[C@@H](O)[C@@H]1O [Fludarabine] | -6.81 |
| Nc1nc2[nH]cc(CCc3ccc(C(=O)N[C@@H](CCC(=O)O)C(=O)O)cc3)c2c(=O)[nH]1 [Pemetrexed] | -1.85 |
| CC(C)c1ccc2oc3nc(N)c(C(=O)O)cc3c(=O)c2c1 [Amlexanox] | -5.36 |
| Cn1nnc2c(C(N)=O)ncn2c1=O [Temozolomide] | -6.36 |
| CC(=O)NC[C@H]1CN(c2ccc(N3CCOCC3)c(F)c2)C(=O)O1 [Linezolid] | 0.95 |
| CN1CC(=O)N2[C@H](c3ccc4c(c3)OCO4)c3[nH]c4ccccc4c3C[C@@H]2C1=O [Tadalafil] | -7.35 |
| CCCCc1nc(Cl)c(CO)n1Cc1ccc(-c2ccccc2-c2nnn[nH]2)cc1 [Losartan potassium] | -9.02 |
| CN(C)CCC[C@@]1(c2ccc(F)cc2)OCc2cc(C#N)ccc21 [Escitalopram oxalate] | -1.11 |
| COc1ccc(C[C@@H](C)NC[C@H](O)c2ccc(O)c(NC=O)c2)cc1 [Arformoterol tartrate] | 0.636 |
| O=C1CCc2cc(OCCCCc3nnnn3C3CCCCC3)ccc2N1 [Cilostazol] | -4.64 |
